Results published in PubChem BioAssay AID504339 (National Center for Advancing Translational Sciences (NCATS), 2011).
The campaign covered roughly 390,000 compounds. About 17,000 (4.4%) were called active. Another 8% or so got no clear call; they are omitted. Calls follow the shape of the dose curve; as a rule, active = well fitted inhibition curve with a large enough effect; inconclusive = small, poorly fitted or top-dose-only effect; inactive = no such curve, though single readings can be large or run the other way. What follows is part of a selection rich in actives, with near analogues and random picks from the rest. Entries that show only a call come without a potency.

Target: Lysine-specific demethylase 4A (Homo sapiens) (UniProt O75164)
Test: qHTS Assay for Inhibitors of JMJD2A-Tudor Domain; also: nearly all actives have a fitted effect of over 50% in size
Conditions: AlphaScreen JMJD2A-Tudor / H3K4me3 peptide binding; series mostly up to 114 µM
Potency is read from the fitted curve at half-maximal effect.

Lysine-specific demethylase 4A (Homo sapiens), sequence (O75164 whole entry, looked up, the tested form may be a part): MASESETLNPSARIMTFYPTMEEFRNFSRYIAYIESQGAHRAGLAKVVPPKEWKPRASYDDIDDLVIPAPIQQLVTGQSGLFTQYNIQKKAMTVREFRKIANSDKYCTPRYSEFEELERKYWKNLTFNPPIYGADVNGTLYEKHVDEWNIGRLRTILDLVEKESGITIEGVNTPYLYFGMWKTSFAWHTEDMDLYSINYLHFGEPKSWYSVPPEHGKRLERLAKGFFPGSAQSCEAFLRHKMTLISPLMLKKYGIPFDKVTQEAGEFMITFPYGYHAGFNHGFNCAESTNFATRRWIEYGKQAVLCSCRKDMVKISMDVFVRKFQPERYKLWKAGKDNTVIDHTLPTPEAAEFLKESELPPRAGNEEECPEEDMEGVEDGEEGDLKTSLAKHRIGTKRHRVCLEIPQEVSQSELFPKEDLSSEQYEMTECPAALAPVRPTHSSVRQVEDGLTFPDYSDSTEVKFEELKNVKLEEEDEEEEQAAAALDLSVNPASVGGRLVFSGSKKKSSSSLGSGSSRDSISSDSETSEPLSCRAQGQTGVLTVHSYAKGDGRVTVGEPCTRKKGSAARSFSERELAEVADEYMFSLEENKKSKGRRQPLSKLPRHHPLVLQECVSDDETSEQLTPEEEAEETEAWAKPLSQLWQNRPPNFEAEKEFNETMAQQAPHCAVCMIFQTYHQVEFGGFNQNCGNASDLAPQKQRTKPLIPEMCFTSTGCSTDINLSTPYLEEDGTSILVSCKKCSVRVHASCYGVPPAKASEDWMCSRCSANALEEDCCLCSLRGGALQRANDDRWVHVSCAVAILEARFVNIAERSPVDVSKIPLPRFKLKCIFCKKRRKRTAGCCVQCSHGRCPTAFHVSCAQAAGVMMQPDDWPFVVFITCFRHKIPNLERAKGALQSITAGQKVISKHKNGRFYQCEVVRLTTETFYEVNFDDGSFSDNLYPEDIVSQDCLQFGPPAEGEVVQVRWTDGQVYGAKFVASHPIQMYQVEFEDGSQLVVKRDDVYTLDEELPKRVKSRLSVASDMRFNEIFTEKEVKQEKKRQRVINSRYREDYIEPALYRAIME

SMILES	Potency
COc1ccc(-n2c(-c3ccc(OC)c(OC)c3)n[nH]c2=S)cc1	1.26 µM (active)
COc1ccc(/C=C/C(=O)c2cc(Br)ccc(=O)c2O)cc1	31.6 µM (active)
CCN1C(=O)c2ccccc2Sc2ccc(NC(=O)Cc3ccc(OC)cc3)cc21	inactive
COc1cc2c(cc1OC)C(COc1ccc(F)cc1)N(C(=O)c1ccccc1F)CC2 (centres undefined)	inactive
Cc1ccc(Cl)cc1N1CCN(C(=O)c2cnc3c(-c4ccc(F)cc4)c(C)nn3c2C)CC1	inactive
COc1cc(OC)cc(-c2nc3nc(C)c(CCC(=O)Nc4ccc(C)cc4)c(C)n3n2)c1	inactive
Cc1ccc(Cn2c(CCCNC(=O)C3CCCCC3)nc3ccccc32)cc1	inactive
Cc1nc(SCC(=O)N2CCN(c3ccccc3)CC2)[nH]c(=O)c1C	inactive
CN1/C(=c2/s/c(=C3/C(=O)N(c4ccccc4)NC3=Nc3ccccc3)n(C)c2=O)C(C)(C)c2ccccc21	28.2 µM (active)
Cc1cc2c(cc1C)C(c1cccc(OC(C)C)c1)CC(=O)N2 (centres undefined)	inactive
Cc1cc(C(F)(F)F)nc(SCC(=O)Nc2nccs2)n1	inactive
COc1ccc(Cn2c(=O)c3oc4ccccc4c3n(CC(=O)Nc3ccc(F)cc3F)c2=O)cc1	inactive
Cc1ccc2cccc(NC(=O)c3cccc4ccccc34)c2n1	inactive
O=C(c1ccc2c(c1)N(Cc1ccc(Cl)cc1)C(=O)c1ccccc1S2(=O)=O)N1CCCCC1	inactive
Cc1cc(C)c2oc(C(=O)Nc3ccc(S(=O)(=O)N(C)c4ccccc4)cc3)cc(=O)c2c1	inactive
Cc1ccc(Cl)cc1-n1ncc2c(N3CCC(C(N)=O)CC3)ncnc21	inactive
C=C(C)C(=O)Nc1cccc(C2=NOC3(C2)C[C@H](C(N)=O)N(C(=O)C(c2ccccc2)c2ccccc2)C3)c1 (some centres undefined)	11.2 µM (active)
COC(=O)c1ccc(/C=N/OCC(=O)Nc2cc(F)ccc2F)cc1	inactive
COc1ccccc1C1=Nc2cccc3cccc(c23)N1	50.1 µM (active)
COc1ccccc1CNC(=O)CCCn1c(=O)c2ccccc2n(CC(=O)Nc2ccc(C)cc2Cl)c1=O	inactive
C=CC[n+]1c(-c2ccc(C)cc2)csc1NNC(=O)Nc1ccccc1	28.2 µM (active)
COC(=O)CCSc1nccn1Cc1ccccc1	35.5 µM (active)
COC(=O)c1ccccc1NC(=O)c1cnn(-c2ccc(F)cc2)c1-n1cccc1	inactive
Cc1cccc(C(=O)N2c3nc(-c4ccco4)nn3C3(CCCCC3)[C@@H]3CCCC[C@@H]32)c1	inactive
CCOC(=O)N1CCN(C(=O)C2CCN(S(=O)(=O)c3cc(Cl)ccc3OCC)CC2)CC1	inactive
CCc1ccccc1NC(=O)c1ccc2nc(CCc3ccccc3)oc2c1	inactive
CC(Sc1nnc(COc2ccccc2)n1-c1ccccc1)C(=O)O (centres undefined)	inactive
COc1ccc(N2CCN(S(=O)(=O)CCNC(=O)C(c3ccccc3)c3ccccc3)CC2)cc1	inactive
CCOc1ccc(NC(=O)c2cn(C3CCCCC3)c(=O)c3c2c2ccccc2n3C)cc1	inactive
